The labels stand for the following.
T1: TRAF2, Q12933
T1 chain: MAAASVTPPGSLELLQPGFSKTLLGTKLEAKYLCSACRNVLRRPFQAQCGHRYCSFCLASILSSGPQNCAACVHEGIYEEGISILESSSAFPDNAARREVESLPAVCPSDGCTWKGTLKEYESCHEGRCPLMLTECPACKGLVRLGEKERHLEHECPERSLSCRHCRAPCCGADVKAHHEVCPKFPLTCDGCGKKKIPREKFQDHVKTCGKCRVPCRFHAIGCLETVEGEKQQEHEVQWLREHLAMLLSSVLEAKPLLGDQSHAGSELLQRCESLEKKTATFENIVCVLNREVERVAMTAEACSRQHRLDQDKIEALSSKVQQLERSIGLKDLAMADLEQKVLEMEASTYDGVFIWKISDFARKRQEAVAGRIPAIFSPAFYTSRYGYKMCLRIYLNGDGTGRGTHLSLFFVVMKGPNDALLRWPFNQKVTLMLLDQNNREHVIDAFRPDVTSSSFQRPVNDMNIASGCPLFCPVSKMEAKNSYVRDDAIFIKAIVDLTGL

B1: traf2_out_20_38_2040 (protein)
chain: EEEKEEEERLLEIAKKATEVADKTEAWVEEKLAAGVSPEEIIAETKKLITEKLAAIGKEEEAKELIERLDTLAAAGEVRRGVVLVMARAAAIVYQKEQEE
B2: traf2_out_20_3_2223 (protein)
chain: EELKREIEEELRKIEELLEKAKPLLPEEDYKKLKELLEKAREALETDLTDALVYLSELRRLALELAQEARAAGNEELAKLLEEMAERANRAAGLVLKAIE
B3: traf2_out_14_166_1275 (protein)
chain: MSPEEIERIRKIVDELEPLTDAAVARLEAILAANADKLTPEQLARVRALLDLARRNIGSSAINAIREIAAIFAAAGLAEAAAAARALADELEAKLKELNK
B4: traf2_out_18_167_1835 (protein)
chain: EEEKEKKRNELLDEMIDISEHYRAAIEYLELLAKDPKEAEAKKEEYMKKIDKDPELVAKIKEVLALPDEERKKAAKALADEVYDERQKKMQELWDKREAV
B5: traf2_out_20_38_2012 (protein)
chain: SEEEKEKEKEEKLIEHANEAYDRAEAWVAALQAAGKSVAEIAAEAKKRIRELLTAHGLEEEAEELIEDVDRVLDSPDAERLIVQILARAETLVFQKELQK
B6: traf2_out_13_95_1095 (protein)
chain: SAEVAAKINAIADKMLDEVLKILEELLKKMEKAGKLVEEVKEALDLAEKRSINEAIHLLKELAKKYPEFKEEFEEAIKKIEEIKREAGREVAKILKEEEE
B7: traf2_out_15_48_1341 (protein)
chain: SVEELRAVASEIADEIDAAKDAVAAELEALRPSAAPEQRAPLAEAIDAARHGRGQNTVLALLDRLEPLLAPEQAARVAALRDRLRAVVRAASARMAEVLK
B8: traf2_out_18_3_1931 (protein)
chain: SEEERKEVSDKIDEIVDDARARAERELERAREELPEKREEIDRLRAALEAGAAPFGILDALAELYEEAGKEEEAKEIEEYLSEKRKEMQELVDEYEKLIK
B9: traf2_out_11_169_847 (protein)
chain: EQEEKNRQIIDKALELEDKAKEELKKHALALAREAGLDVAEVEAIFEKHKGKSLSAIAAALIRWFREQGKEEAAAAVEAKYEELKEEINKKMTEFLKELE
B10: traf2_out_11_169_812 (protein)
chain: EEKEKNRKINDFALELNDEAKKELLKHAKALAKKAGLDVAEVEAIFEKHKNSSLSAVAAALIAYFKSKGKEEEAAAVLAKYEELKEEINKKVTEKIKELE
B11: traf2_out_17_178_1659 (protein)
chain: NKEEARAEISAATDELIDLTEATADRLLAILEADGTASPEELAALREARRLGSATTTRALMEAAVPRSPRSAEVAALLDDFTKRSGELAKKIAEAYKKYE
B12: traf2_out_8_174_2574 (protein)
chain: SERERLRIVSEVLTEFADILDEAEERLEALKDLPLEELRKESQKILDEALKRIDEIEERRVKEVDEETAELIRRAARSAKQQLRNMVEGTIKRKELREKA
B13: traf2_out_11_169_824 (protein)
chain: AEAERNRKINDKALELNDKAKEKLKEFALELAKKAGLDVEEVKAIFEKHKGASLSAIAAALIEYFRSKGKEEEAEAVLKKYEELKDEINKEMAKFLKELE
B14: traf2_out_12_165_941 (protein)
chain: SMRERTEEIVRRAEEEIRRIADAAIAEIRANPDLTPEEVAALRERAVDEMVEVRQRALNELYKAGASIDELAEASERLRRVFDEARARLDAAAAEHLAAR
B15: traf2_out_11_169_848 (protein)
chain: EEEEKNRKIIDKALELNDKAKEELRAHALALAKKAGLDTAAVEAIFEANKGKSLSAVAAALIAWFKAQGKDAEAAAVEAKYEELKEKINKEMTKFLKELE
B16: traf2_out_6_169_2491 (protein)
chain: SMAEELKKEAERHLKTAKELYEIAKTIYNQAINNKNYENIDDYIEALETIKNAYKHHYDKAIEYYKKLGNEEEAEKLEKEKEKKLKEIDEMIKKLKELKK
B17: traf2_out_14_17_1291 (protein)
chain: DIIEKLEEILKTAKELAKKYPELKLELTQLERKAESALVLAEMYEEDPSYKPELIQGLKNLIKLAKEVAEKLKPISAEAVKKLEEMEETAKEILKEVEAE
B18: traf2_out_20_3_2179 (protein)
chain: EELEEELEEELEEALELIKEAAKLADEETAKKLEELAERLKESRELSYEDRLVELSEIRRELLELAEAAKAAGKEELAAVLEEAAEELNEAMNLVYEIIE
B19: traf2_out_20_38_2002 (protein)
chain: SMEEEEEERLKEIIDVANEAYDEATERIEALRAAGKSVEEIAAIVRAEVAELLDAAGLEEERDELLADIDRALSSPDALRLFARILARARALVKQKELNE
B20: traf2_out_20_38_2003 (protein)
chain: SEEEEEERKLEEIIEVANEAYDEATERIAAMVAAGKTVEEIAAEVRAEVTRLLDAAGLEEERDELLADIDRALASPNALRLFARILARARALVKQKELNK
B21: traf2_out_13_95_1094 (protein)
chain: SKEVAEKIMEIADKMLDESLEVLKKLLEEMKKKGKLEEEIKEVLELAENQSINEAIHKLKELAKKYPEVKELLEKAIEELEEIRRKAGKEVAKILKEEKE
B22: traf2_out_8_174_2572 (protein)
chain: DEEKRLKVVADFSTEMADILDEFEEELKKASDLPLEELKKKAEELKKEALEKIDKLKKEWEAKVDEETAKLVQRAANSAKQQIENMAKGAILRKELEDAA
B23: traf2_out_16_177_1462 (protein)
chain: ELDKIMDRIVVLSKIKRAAEYAIENKKEEAEKYLKEAEKEAEEAGDEEGLKKIKELKELMEKNTEEAKKKLKELAKEAQKEAGKLVDEAEALLKARAAAE
B24: traf2_out_20_38_2031 (protein)
chain: SEEEEEKKRLEEAIKVANDAYDRYTERFAALRAAGRTVEEMAAETRAEVRELLTAAGLEEEAEELIADIDLALGSPEAERLLVRILARAEALVWQKKKNE
B25: traf2_out_11_169_830 (protein)
chain: EEAEKNRKINDFALELEEKAKEEFKKFVLELAKEEGLDVEEIKKIFEENKNKSLSAIAAAVIEYFKSKGKEEAAEKVLKKYEELKEKINKEATEKIKELE
B26: traf2_out_6_156_2413 (protein)
chain: MVEKIFEETLKKVEELIKKLSKASEEKKISYISKIAGTVYKALQQLREAGASLEEIKEFSERLKKEIEKLLKEAGLDEKTRNLVLSSVNAVFTVAIEEAK
B27: traf2_out_18_167_1822 (protein)
chain: SAETEAEIERLTDELVRVSEIRRLALLALEALRTDPAAADAARDALIAALNEVPEFRPDAAALRAAPRAELPALLERIAERAQRRAQELYERREELKKKQ
B28: traf2_out_3_89_2308 (protein)
chain: MEERKKTIEEMEKQMEAYVKGFEKSAKFVAKQMLADGMSLDTLRGVLEAAKSALLEVLRETAKERGLSEEEIEKLLKKAEEELNKVVDEVVADAAAKRAA
B29: traf2_out_6_156_2410 (protein)
chain: MVDAIFKEALEKIEKEIKKLSEASEEKKIKYISNIAGTVYRALQQLRDAGASLAEIEAFAKKLKAEIEKKLKEAGLPEDTINLVLSSINAVFDVAIADAK

This is an account of results in the supplement of paper PMC12632987.

In all, about 1,800 sequences were measured (“median log2 fold change of GCK-ALFA target abundance (FLAG IP / Myc IP barcode read proportion)”: median about 0.14, lowest 2% from about -0.84 on). Shown is part of a subset that was picked to be rich in the lowest values.

This assay addresses T1, TRAF2, Q12933. Briefly: median log2 fold change of GCK-ALFA target abundance (FLAG IP / Myc IP barcode read proportion) (log2 ratio); each designed protein is fused to an ALFA-tag nanobody in HEK293 cells to bring the named protein to FLAG-tagged glucokinase (GCK); Myc marks an untargeted standard; higher = target protein stabilised (more abundant). The conditions noted are these: target protein: 3xFLAG-MCP-GCK-ALFA reporter; HEK293 landing pad (RPLP). The method, boiled down: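 An ALFA-nanobody-fused binder library was recombined into HEK293 landing-pad cells and induced with 2 μg mL^−1 doxycycline. Cells were transfected with a plasmid expressing a FLAG-tagged target and a Myc-tagged standard. After 48 h, lysates underwent anti-FLAG and anti-Myc immunoprecipitation, and circular RNA barcodes were reverse transcribed, amplified and sequenced. Target abundance is the per-binder median log2 ratio of FLAG to Myc barcode read proportions. Barcodes needed ≥10^−7 proportion in both replicates, binders ≥3 barcodes per replicate, and a 10^−6 pseudocount was added; the two replicates were pooled.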
For B1, the “median log2 fold change” value was determined as 0.281.
On to B2, for which the “median log2 fold change” value worked out at 0.163.
The result for B3 reads 0.268; that for B4, 0.297.
The result for B5 reads 0.283; that for B6, -0.132.
On to B7, for which the “median log2 fold change” value turned out to be 0.194.
As to B8, the “median log2 fold change” value worked out at 0.304.
Regarding B9, the “median log2 fold change” value was -0.218.
Regarding B10, the “median log2 fold change” value was 0.302.
For the molecule B11, the “median log2 fold change” value was determined as 0.0548.
As for B12, the “median log2 fold change” value is -0.187.
For the molecule B13, the “median log2 fold change” value came out at 0.0712.
As to B14, the “median log2 fold change” value was -0.0195.
With B15 the figure was -0.138.
In the case of B16, the “median log2 fold change” value was -0.373.
Turning to B17, the “median log2 fold change” value is 0.128.
With B18, the “median log2 fold change” value is -0.145.
With B19, the “median log2 fold change” value is -1.43.
Regarding B20, the “median log2 fold change” value was -0.767.
Consider B21, for which the “median log2 fold change” value was -0.0821.
For the molecule B22, the “median log2 fold change” value came to 0.209.
With B23 the figure was -0.0546; with B24, -0.852.
As to B25, the “median log2 fold change” value turned out to be 0.00164.
Take B26: the “median log2 fold change” value came out at 0.231.
For B27, the “median log2 fold change” value stood at 0.336.
Take B28: the “median log2 fold change” value is -0.103.
With B29, the “median log2 fold change” value turned out to be 0.298.
